The target in assay [1] is T1, Aspartate--tRNA(Asp/Asn) ligase (Mycobacterium tuberculosis (strain ATCC 25618 / H37Rv)) (UniProt P9WFW3). Also: in the data most compounds retested in dose-response had high values.
T1 sequence (whole entry): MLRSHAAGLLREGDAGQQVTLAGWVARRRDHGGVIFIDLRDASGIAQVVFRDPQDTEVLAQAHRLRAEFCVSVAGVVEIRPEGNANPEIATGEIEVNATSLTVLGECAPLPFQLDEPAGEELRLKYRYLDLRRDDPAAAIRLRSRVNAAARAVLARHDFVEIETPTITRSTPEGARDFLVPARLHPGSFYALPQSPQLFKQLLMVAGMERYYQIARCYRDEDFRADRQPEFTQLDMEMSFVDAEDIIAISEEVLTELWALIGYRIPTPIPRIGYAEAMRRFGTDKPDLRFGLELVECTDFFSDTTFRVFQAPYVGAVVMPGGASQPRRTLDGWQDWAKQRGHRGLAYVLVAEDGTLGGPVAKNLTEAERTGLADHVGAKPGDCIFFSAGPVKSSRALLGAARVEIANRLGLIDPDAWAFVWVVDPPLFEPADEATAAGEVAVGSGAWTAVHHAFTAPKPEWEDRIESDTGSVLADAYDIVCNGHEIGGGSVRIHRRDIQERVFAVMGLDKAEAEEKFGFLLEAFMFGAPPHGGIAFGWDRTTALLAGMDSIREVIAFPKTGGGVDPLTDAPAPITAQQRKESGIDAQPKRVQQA
The experiment in a line: Assay for Asp RNA synthetase-1 from Mycobacterium tuberculosis. The class given is functional. Also noted: scale not given: direction of the effect not stated beside the values. As to conditions: 30 µM.

Assay [2] has as its target Shiga toxin 2 (Escherichia coli O157:H7) (UniProt P09385+P09386). The experiment in a line: E. coli 0.157:H7 Shiga Toxin SOP - stx2 screening assay. Type of assay: functional. Also noted: scale not given: direction of the effect not stated beside the values. Particulars: 30 µM.

As for `Cc1ncsc1C(=O)N1CCCN(Cc2cscn2)CC1`, the values for the Percent Effect in assay [1] and in assay [2] were 1.47% and 16.9%, respectively.
Turning to `Fc1ccc(-c2n[nH]cc2-c2ccnc(NCCN3CCCC3)n2)cc1`, the Percent Effect in assay [1] is 8.63%; in assay [2] it was -50.2%.
In the same order, the values of `Cc1ccc(CN2CCCn3c(nc(CN4CCCC4)cc3=O)C2)s1` are 4.32% and 7.63%.
In the same order, the values of `c1ccc2oc(NC3CCCN(Cc4noc(C5CC5)n4)C3)nc2c1` (configuration not stated) are -5.59% and -6.82%.
In the same order, the values of `Cc1cc(-c2ccc(C(=O)O)cc2)nc(C2CCCN(C(C)C)C2)n1` (configuration not stated) are -0.0735% and -2.97%.
For the molecule `CCCNC(=O)c1sc(Nc2ccc(Cl)cn2)nc1C`, the Percent Effect was -4.04% in assay [1] and -46.7% in assay [2].
As for `OC1(Cn2ccc3ccncc32)CCN(Cc2ccccn2)CC1`, the Percent Effect in assay [1] was -0.402%; in assay [2] it was -26.5%.
For `CCC1=N[C@@]2(CC[C@@H]3CN(S(=O)(=O)CC)C[C@@H]32)C(=O)N1CC(C)C` the same measures were 2.06% and -9.69%.
For `CN(C)CC1CN(c2cnc3ccccc3n2)CCO1` (configuration not stated) the same measures were -3.4% and -17.5%.
Take `COC(=O)c1cccn1C1CCN(CC(=O)NC2CCCCC2)CC1`: the Percent Effect in assay [1] was -1.64%; in assay [2], 1.4%.
In the same order, the values of `COc1cccc(CC2CN(C3CCN(C(C)=O)CC3)CCO2)c1` (configuration not stated) are -4.28% and -26%.
In the same order, the values of `Cc1ccccc1C(=O)NCc1ccc(N2CCNC(=O)C2)c(F)c1` are -0.569% and 0.0326%.
In the same order, the values of `CN1CCCC2(CCN(C(=O)CCn3cncn3)C2)C1=O` (configuration not stated) are -4.51% and 27.3%.
With `c1nc2c(c(C3CC3)n1)CCN(Cc1ccc3c(c1)OCO3)CC2`, the Percent Effect in assay [1] is -2.19%; in assay [2], -20.6%.
Turning to `CN1CCCc2cc(CNC(=O)c3ccc(NC4CC4)nc3)ccc21`, the Percent Effect in assay [1] was -3.1%; in assay [2], -12.6%.
In the same order, the values of `Cc1ccc(CC(=O)N2CCc3nnc(N(C)C)cc3C2)cn1` are 0.322% and -40.7%.
For `COc1cccc(-c2noc(C3CCN(Cc4cn(C)nc4C)C3)n2)c1` (configuration not stated) the same measures were -1.93% and -38.8%.
As for `Fc1cnc(N2CCOCC3(CCCN(c4nncs4)C3)C2)nc1` (configuration not stated), the Percent Effect in assay [1] is -3.89%; in assay [2], 6.61%.
In the same order, the values of `Cc1noc(C)c1-c1cccc(CC2CCN(C(=O)CCC(=O)O)C2)n1` (configuration not stated) are -0.313% and -17.7%.
For `COCc1cnc2n1CCN(Cc1cccnc1)C2C` (configuration not stated) the same measures were 4.46% and -10.3%.
In the same order, the values of `Cc1ccccc1S(=O)(=O)NC(=O)CSc1ccc2c(c1)OCCO2` are -0.334% and -0.0455%.
For the molecule `CN(C)C(=O)NCc1cc2n(n1)CCN(C[C@H]1[C@@H]3CNC[C@@H]31)C2`, the figures for the Percent Effect in assay [1] and in assay [2] were -4.99% and -21.2%, respectively.
In the same order, the values of `O=C(NCCOc1cccc(Cl)c1)C1CC(=O)N(CC2CC2)C1` (configuration not stated) are 0% and -10.5%.
In the same order, the values of `NCc1cn(-c2ccccc2C(=O)NCc2ccccc2)cn1` are -1.51% and -5.86%.
For `N#Cc1ccc(C(=O)N2CCn3c(Cn4cccn4)cnc3C2)cc1` the same measures were 1.54% and 0.128%.
Turning to `O=C(NC1CCS(=O)(=O)C1)N1CCN(c2cnccn2)CC1` (configuration not stated), the results for the Percent Effect in assay [1] and in assay [2] were -1.72% and -8.56%, respectively.
